Test results: the supplement of paper PMC8975748
Where a name gives a salt, the structure may show the parent alone.

test system: Saccharomyces cerevisiae BY4741 SeMeCo community; experiment: z-score of prototroph abundance vs DMSO median; higher = larger share of this subpopulation than in DMSO controls; details: 10 µM; 24 h; SM minimal medium; subpopulation (auxotrophy): Prototroph
Method: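 Fluorescent four-plasmid SeMeCo (self-establishing metabolically cooperating S. cerevisiae BY4741 community; plasmids pH-mRuby2, pL-mWasabi, pU-eCFP, pM-TagRFP657) was grown 24 h in minimal SM medium with each Selleck FDA-approved drug at 10 µM in 384-well plates. Cells were fixed and imaged by high-content confocal microscopy. For each auxotrophic subpopulation (and the prototroph), a z-score gives the deviation from the DMSO vehicle-control population median.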

Row | SMILES | z-score of prototroph abundance
1 | NCC(O)c1ccc(O)cc1 (racemic) [(+,-)-Octopamine HCl] | 0.28
2 | CC[C@H]1CN2CC[C@]3(C(=O)Nc4ccccc43)[C@@H]2C[C@@H]1/C(=C\OC)C(=O)OC [Rhynchophylline] | -0.9
3 | COc1cc2c(cc1OC)C1CC(=O)C(CC(C)C)CN1CC2 (centres undefined) [Tetrabenazine (Xenazine)] | 0.02
4 | CN(C)C(=O)Oc1ccc[n+](C)c1 [Pyridostigmine Bromide] | -0.27
5 | CCN(C)C(=O)Oc1cccc([C@H](C)N(C)C)c1 [Rivastigmine Tartrate] | 0.28
6 | CN(C)C(=O)Oc1cccc([N+](C)(C)C)c1 [Neostigmine Bromide] | 0.27
7 | CCOC(=O)Nc1ccc(NCc2ccc(F)cc2)cc1N [Retigabine] | 0.21
8 | CCN1CC2(OC(=O)c3ccccc3NC(C)=O)CCC(OC)C34C1C(CC23)C1(O)CC(OC)C2CC4C1(O)C2OC (centres undefined) [Lappaconitine] | 0.24
9 | CC(NC(C)(C)C)C(=O)c1cccc(Cl)c1 (centres undefined) [Amfebutamone (Bupropion) HCl] | 0.49
10 | C=C(C)[C@H]1Cc2c(ccc3c2O[C@@H]2COc4cc(OC)c(OC)cc4[C@@H]2C3=O)O1 [Rotenone (Barbasco)] | -0.73
11 | CN1c2ccccc2C(NCCCCCCC(=O)O)c2ccc(Cl)cc2S1(=O)=O (centres undefined) [Tianeptine sodium] | 0
12 | O=C(O[C@H]1C[C@H]2CC[C@@H](C1)[N+]21CCCC1)C(O)(c1ccccc1)c1ccccc1 [Trospium chloride] | 0.42
13 | CN[C@@H]1[C@@H](O)[C@@H](O[C@@H]2[C@@H](O)[C@H](O[C@H]3O[C@H]([C@@H](C)O)[C@@H](O)[C@H](O)[C@H]3N)[C@@H](N)C[C@H]2N)OC[C@]1(C)O [Geneticin (G418 Sulfate)] | 0.1
14 | CN(C)[C@@H]1C(=O)C(C(N)=O)=C(O)[C@@]2(O)C(=O)C3=C(O)c4c(O)cccc4[C@@](C)(O)[C@H]3[C@H](O)[C@@H]12 [Oxytetracycline (Terramycin)] | -0.34
15 | C[C@H]1O[C@H](O[C@H]2[C@H](O)[C@@H](O)[C@@H](O)[C@H](O)[C@@H]2O)[C@@H](N)C[C@@H]1NC(=N)C(=O)O [Kasugamycin hydrochloride] | 0.23
16 | Cn1cc(C2=C(c3cn(C4CCN(Cc5ccccn5)CC4)c4ccccc34)C(=O)NC2=O)c2ccccc21 | 0.73
17 | CC1(C)SC2C(N)C(=O)N2C1C(=O)O (centres undefined) [6-Aminopenicillanic acid] | 0.04

Row | SMILES | z-score of prototroph abundance
18 | NC(=O)CN1CCCC1=O [Piracetam] | -1.9
19 | CC(C)(O)C(Cl)(Cl)Cl [Chlorobutanol] | -0.27
20 | CC[N+](C)(CC)CCOC(=O)C(O)(c1ccccc1)c1ccccc1 [Methylbenactyzine Bromide] | 1.09
21 | CN1[C@@H]2C[C@@H](OC(=O)[C@H](CO)c3ccccc3)C[C@H]1[C@@H]1O[C@@H]12 [Scopolamine HBr] | 0.86
22 | CCN(CC)CCOC(=O)C(O)(c1ccccc1)c1ccccc1 [Benactyzine hydrochloride] | -0.56
23 | CN1C(=O)COc2c(C(=O)NC3CN4CCC3CC4)cc(Cl)cc21 (centres undefined) [Azasetron HCl] | 0.42
24 | C=CN1CCCC1=O.II [Povidone iodine] | -1.1
25 | C=CC[C@]1(O)CC[C@H]2[C@@H]3CCC4=CC(=O)CCC4=C3C=C[C@@]21C [Altrenogest] | 0.56
26 | C=CCN1C[C@H](C(=O)N(CCCN(C)C)C(=O)NCC)C[C@@H]2c3cccc4[nH]cc(c34)C[C@H]21 [Cabergoline] | -0.35
27 | CC(=O)O[C@H]1C[C@@H]2CC[C@@H]3[C@H](CC[C@@]4(C)[C@H]3C[C@H]([N+]3(C)CCCCC3)[C@@H]4OC(C)=O)[C@@]2(C)C[C@@H]1[N+]1(C)CCCCC1 [Pancuronium dibromide] | 0.97
28 | COc1ccc2c(c1)[C@]13CCCC[C@@H]1[C@H](C2)N(C)CC3 [Dextromethorphan hydrobromide hydrate] | 0.38
29 | O=c1cccc2n1C[C@@H]1CNC[C@H]2C1 [Cytisine] | 0.46
30 | COc1ccc(C=O)cc1 [p-Anisaldehyde] | 1.5
31 | COc1ccc(C(CN(C)C)C2(O)CCCCC2)cc1 (centres undefined) [Venlafaxine] | 0.19
32 | COc1ccc(C(CN(C)C)C2(O)CCCCC2)cc1 (centres undefined) [Venlafaxine HCl] | 0
33 | C=C[C@H]1CN2CC[C@H]1C[C@H]2[C@H](O)c1ccnc2ccccc12 [Cinchonidine] | -0.41
34 | Cc1cc(O)ccc1Cl [Chlorocresol] | 0.71
